Assay results from PubChem BioAssay AID1259415 (National Center for Advancing Translational Sciences (NCATS), 2018).
The campaign covered roughly 410,000 compounds. About 18,000 (4.4%) were called active. Another 7% or so got no clear call; they are omitted. The sample holds actives, similar compounds and a random draw of the others, so the mix is not that of the screen. Values without a mark were called inactive. No stated cut-off is given here; in the data, active means activity change below about -60%; inconclusive means no clear call, values can overlap the other calls; inactive means above about -39%.

experiment: qHTS Assay for inhibitors of the human cytomegalovirus (HCMV); conditions: HFF cells, HCMV-luciferase reporter, 72 h; at 57.5 µM; active compounds read low
In short: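 After 16 h attachment at 37C, HFF cells received test compound and HCMV-luciferase (1 PFU/cell); reporter luminescence read 72 h later, data normalized against buffer-only and known inhibitor Salinomycin.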
On the % scale 0 is the no-effect control and ±100 the full control effect.

SMILES	activity change, negative = inhibition
COc1ccc(C(=O)c2c3ccc([N+](=O)[O-])cc3[n+]([O-])n2CCCN)cc1	-65.8% (active)
CC(C)CNC(=O)CC(c1ccccc1)c1c(O)ccc2ccccc12 (stereo not drawn)	16%
CC1CCCN(S(=O)(=O)c2ccc(C(=O)Nc3nnc(-c4ccncc4)o3)cc2)C1 (stereo not drawn)	-96.5% (active)
CCCc1cc(=O)n2[nH]c(C)c(-c3ccc(Cl)cc3)c2n1	4.01%
COc1cc(NC(=O)C2=CC(c3ccc(C)cc3)=NS(=O)(=O)N2C)cc(OC)c1OC	8.94%
Cc1cccc(-n2c(=O)c3c(c4cc(C)ccc4n3C)n(CC(=O)Nc3ccccc3Cl)c2=O)c1	-1.31%
Cc1ccc2c(c1)-c1c(cnn1CC(=O)Nc1ccccc1C#N)CO2	-27.6%
CC(Oc1ccc(Cl)cc1)C(=O)Nc1ncccn1 (stereo not drawn)	-1.17%
CCOc1ccc(S(=O)(=O)N(CC(=O)NCCSCc2ccc(C)cc2)c2ccccc2)cc1	21.6%
COc1ccc(NS(=O)(=O)c2cc(NC(=O)CC(=O)c3ccc([N+](=O)[O-])cc3)ccc2C)cc1	-28.9%
CC1COC2C(O1)N(S(C)(=O)=O)CCN2S(C)(=O)=O (stereo not drawn)	17.4%
CCOC(=O)CC1COCCN1C(=O)c1cc(COc2ccc(F)c(F)c2)on1 (stereo not drawn)	53.9%
COc1cc(OC)cc(C(=O)Nc2ccc3nc(Nc4cccc(C(F)(F)F)c4)cc(C)c3c2)c1	-92.6% (active)
Cc1c(NS(=O)(=O)c2ccc(Cl)cc2)c(=O)n(-c2ccccc2)n1C	8.64%
COc1ccccc1-c1cc(C(F)(F)F)nc(S(=O)(=O)CCCC(=O)Nc2cc(C)ccc2O)n1	7.44%
Cc1cc(C(=O)CSc2nc(N)cc(=O)[nH]2)c(C)n1-c1cccc(F)c1	-80.8% (active)
Cc1c(NC(=O)Nc2ccc(F)c(Cl)c2)c(=O)n(-c2ccccc2)n1C	1.88%
O=C(COc1cc(Cl)c(Cl)cc1Cl)NC(=O)NC1CCCC1	65.3%
CC(C)Cn1c(N)c(C(=O)COC(=O)CN2C(=O)C3CC=CCC3C2=O)c(=O)n(C)c1=O (stereo not drawn)	-31.7%
C#Cc1cc(N2CCN(C(=O)c3ccoc3)CC2)n2nc(-c3cccc(Cl)c3)cc2n1	-102% (active)
COC(=O)C(C)C1Sc2ccccc2NC1=O (stereo not drawn)	-14.8%
CCCN(CCC)CCCNC(=O)CNC(=O)c1nn(-c2ccc(OC)cc2)c(=O)c2ccccc12	-0.192%

SMILES	activity change, negative = inhibition
C/C(CC(=O)NC(C)(C)C)=N\NC(=O)c1ccco1	16.9%
Cc1cccc(-n2ncc(C(=O)N3CCN(c4ccc(Cl)cc4)CC3)c2C2CCN(C(=O)OC(C)(C)C)CC2)c1	0%
COc1ccc(F)cc1C(=O)COC(=O)c1n[nH]c(=O)c2ccccc12	49.5%
Cc1cccc(C(=O)N2c3nc(-c4ccco4)nn3C3(CCCCC3)[C@@H]3CCCC[C@@H]32)c1	-17.9%
Cc1cccc(CSc2nc3ccncc3n2CC(=O)N(C)C2CCCCC2)c1	19.5%
N#Cc1ccccc1Cn1cnc2nc3c(cc2c1=O)CCCC3	21.2%
Cc1c(CNC2CCCCC2)c(C(=O)O)c(C)n1Cc1cccc(Cl)c1	-85.4% (active)
Cc1nc2ccccc2nc1N/N=C/c1ccc(O)cc1O	-86.2% (active)
CCc1c(C)nc2c(OC)cccc2c1Cl	-75.4% (active)
O=C(NCc1nnnn1-c1ccc(Cl)cc1)c1ccc2c(c1)OCO2	21%
C[C@@H]1C[C@@H]2O[C@H]2/C=C\C=C\C(=O)Cc2c(Cl)c(O)cc(O)c2C(=O)O1	-76.2% (active)
COc1ccc(NC(=O)CSc2nccn2Cc2ccc3c(c2)OCO3)cc1	2.57%
O=S(=O)(Nc1ccc(-c2ccc(N3CCOCC3)nn2)cc1)c1cc(Cl)ccc1Cl	-19.8%
CCOc1ccc(CNCc2c(C(=O)O)c(C)n(Cc3cccc(OC)c3)c2C)cc1OC	-14.2%
NS(=O)(=O)c1ccc(N=Nc2c(O)[nH]c3ccc(Br)cc23)cc1	-60.1% (active)
Cc1cccc(N=C2SC(C)CN2C(=O)CN2C(=O)NC3(CCCC3)C2=O)c1 (stereo not drawn)	0.641%
CCc1cccc(NC(=O)CN(C)S(=O)(=O)c2ccc3[nH]c4c(c3c2)CCCC4)c1	3.8%
COC(=O)c1ccc(NC(=O)c2cccc3c2C(=O)N(C2CCCCC2)C3)cc1	12.9%
CC(NC(=O)c1cc2c(=O)n3ccccc3nc2n(C(C)C)c1=N)c1ccccc1 (stereo not drawn)	0.208%
CCNC(=O)C1CCCN(C(=O)c2ccc(OC)cc2OC)CC1 (stereo not drawn)	-11.4%
COc1ccc([N+](=O)[O-])cc1NCC(=O)c1ccc(C)cc1	23.3%
CN(C)S(=O)(=O)c1ccc(C(=O)N(Cc2cccnc2)c2nc3c(F)cc(F)cc3s2)cc1	0%

SMILES	activity change, negative = inhibition
CC(=O)c1cccc(NC(=O)C2CCCN(S(=O)(=O)c3cccc4nonc34)C2)c1 (stereo not drawn)	8.09%
Cc1cn(C)c(CC(=O)NCc2ccccc2)c1C(=O)O	16.2%
Cc1cccc(NC(=O)C2CCN(S(=O)(=O)c3c(C)noc3/C=C/c3ccco3)CC2)c1	-40%
CCn1c(=O)c(=O)n(CC)c2cc(N3CCCCC3)c(NC(=O)c3ccc(Cl)cc3)cc21	-11.3%
CCOc1ccc(C(=O)c2cn(Cc3ccccc3OC)c3ccc(F)cc3c2=O)cc1	-39%
CC(=O)c1ccc(N2CCN(S(=O)(=O)c3ccc4c(c3)CC(=O)N4C)CC2)cc1	-36.7%
O=c1c2ccccc2c(-c2ccccc2)nn1-c1ccccn1	-24.2%
CC(C)CN1Cc2cc(N3CCCCC3)ccc2-n2nncc2C1	10.2%
O=C(NCc1nnnn1-c1ccc(Cl)cc1)c1ccc([N+](=O)[O-])o1	-63.2% (active)
O=C(CCn1nnc2ccccc21)OCC(=O)c1ccc([N+](=O)[O-])cc1	2.27%
COc1ccccc1Cc1c(-c2ccc(Cl)cc2)nc2c3ccccc3ccn12	22.4%
COc1cccc2c(C)c(C(=O)O)[nH]c12	-2.81%
O=C(Nc1cccn(Cc2c(Cl)cccc2Cl)c1=O)c1ccc(Cl)cc1	-83.3% (active)
O=C(CC1Oc2ccccc2NC1=O)NCc1ccc(F)cc1 (stereo not drawn)	-9.67%
CS(=O)(=O)c1ccc(-c2nnc(NC(=O)c3ccc4c(c3)OCCO4)o2)cc1	-0.462%
O=C(COc1ccccc1)NCc1ccc2c(c1)CCN2C(=O)c1ccc(F)cc1	-6.87%
Cn1c(C(=O)N2CCC(C(=O)N3CCN(c4ccccc4)CC3)CC2)cc2sccc21	-22.9%
CCOC(=O)c1cccc(NC(=O)c2cc(S(=O)(=O)N3CCCC(C)C3)cn2C)c1 (stereo not drawn)	-10.5%
Cc1cccc(N=C2NC(=O)/C(=C/c3cn(C)c4ccccc34)S2)c1	-80% (active)
CC1CN(C(=O)c2cc(COc3c(F)cccc3F)on2)CCN1C (stereo not drawn)	3.63%
C[C@@H]1CCCCO[C@H](CN(C)Cc2ccccc2)[C@@H](C)CN([C@H](C)CO)C(=O)c2cc(NS(=O)(=O)c3ccc(Cl)cc3)ccc2O1	-31.2%
NC(=S)NN=Cc1ccc(OC(=O)COc2cc(Cl)c(Cl)cc2Cl)cn1	-75.3% (active)

SMILES	activity change, negative = inhibition
COC(=O)c1sc2ncccc2c1-n1c(C)ccc1C	-10.3%
CCOC(=O)C1CCCN(C(=O)c2ccc(-n3ccc4ccccc43)s2)C1 (stereo not drawn)	7.94%
COc1ccc(-n2nc(C(=O)NCCc3ccc(Cl)cc3)c3c4ccccc4n(C)c3c2=O)cc1Cl	1.81%
CC[C@@H](C)[C@@H](C(=O)N1CCN(C(=O)OC(C)(C)C)CC1)n1cc(CCC(=O)O)nn1	14.7%
CC(C)(C)C(=O)CCN1C(=O)C2(OCCO2)c2ccccc21	1.52%
COc1ccc(-c2nc(CN3CCC(C(=O)NCc4ccccc4)CC3)c(C)o2)cc1OC	1.58%
CCOC(=O)c1ccc(NC(=O)c2c(NCc3cccs3)sc3c2CCCC3)cc1	-7.9%
CCOC(=O)c1cccc(NC(=O)C2CCCN(S(=O)(=O)c3cnc[nH]3)C2)c1 (stereo not drawn)	-78.2% (active)
COc1ccc(OC)c(Cc2cnc3nc(N)nc(N)c3c2C)c1	-98.1% (active)
C[C@H](CO)N1C[C@H](C)[C@H](CN(C)C(=O)c2ccncc2)OCc2ccccc2-c2c(n(C)c3ccccc23)C1=O	-0.378%
COc1ccc(NC(=O)CN2CCCN(Cc3ccccc3)S2(=O)=O)cc1	0%
COc1ccc(C)cc1-n1c(-c2ccc(C)cc2)cc2c1CC(C)(C)CC2=O	5.24%
Cc1cccc(OP(=O)(Nc2c(C)n(C)n(-c3ccccc3)c2=O)Oc2cccc(C)c2)c1	-36.3%
COC(=O)c1ccc(C)c(NC(=O)Cn2c(C)csc2=O)c1	0.424%
COc1ccc(CNc2nc(-c3ccc(Cl)cc3)cc(C(F)(F)F)n2)cc1	-7.09%
CCOC(=O)c1c(NC(=O)CSc2cn(CCNC(=O)c3cccc(C(F)(F)F)c3)c3ccccc23)sc2c1CCC2	-7.22%
CCC1CCCCN1S(=O)(=O)c1ccc(NC(=O)c2cc(=O)c3ccccc3o2)cc1 (stereo not drawn)	-21.4%
Cn1c(=O)c2c(-c3ccccc3Br)n(Cc3ccccc3)cc2n(C)c1=O	-17.1%
CC(=O)Nc1ccc(S(=O)(=O)N(C)CC(=O)NCCC2=CCCCC2)cc1	-7.2%
O=C(c1ccco1)N1CCN(C(=O)C2c3ccccc3Oc3ccccc32)CC1	-21.7%
COc1ccccc1-c1cc(C(F)(F)F)nc(S(=O)(=O)CCCC(=O)Nc2ccc(F)cc2F)n1	-93% (active)
CN(C)c1ccc(NC(=O)CSc2nc(-c3ccco3)cc(C(F)(F)F)n2)cc1	13.1%
